# In PubChem BioAssay:
# Activity calls are given as the source filed them.
# Assays:
# Albumin (Bos taurus) = Albumin (Bos taurus) (UniProt P02769); test: compounds binding labelled BSA control protein – biochemical, small-molecule microarray, Alexa647 label, 635/667 nm fluorescence, artefact control for SMM control protein annotation, profiling panel (AID 1118); conditions: BSA-A647 binding, fluorescence 635 nm, higher = more signal;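 note: score merges 667 nm emission intensity and signal-to-noise per printed compound spot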
# [1] = probe aXIP binding to arrayed compounds – biochemical, NeuroSMM set, 635/667 nm fluorescence, primary screen (AID 1119); conditions: small-molecule microarray, higher = more signal, called active from +8 up or from −8 down;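 note: probe is the protein aXip251-270 applied at 1 µg/mL to compound-printed slides; binding of probe to printed compounds measured as 667 nm fluorescence plus signal to noise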
# [2] = probe aNOTCH3 binding on compound microarray – biochemical, small-molecule microarray, 635/667 nm fluorescence, primary screen (AID 1120); conditions: higher = more signal;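 note: probe is a biotin-tagged antibody raised against NOTCH3 rather than NOTCH3 protein; score merges spot fluorescence near 667 nm with spot signal to noise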
# [3] = probe aNOTCH2 binding on compound microarray – biochemical, small-molecule microarray, 635/667 nm fluorescence, primary screen (AID 1121); conditions: higher = more signal;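 note: score merges feature fluorescence read at 667 nm with its signal to noise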
# [4] = molecular target: Carbonic anhydrase 2 (Homo sapiens) (UniProt P00918); test: compounds binding carbonic anhydrase 2 – biochemical, small-molecule microarray, Alexa647-labelled CAII, profiling panel (AID 1122); conditions: CAII-A647 binding fluorescence, higher = more signal
# [5] = COS7 lysate on small-molecule microarray, probe aHis, 635 nm (AID 1123); conditions: COS7 cell lysate, fluorescence, higher = more signal;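 note: z-score combines 667nm fluorescence intensity with signal-to-noise per printed compound spot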
# [6] = probe aLAP1 signal on lysate-treated microarray – cell lysate, small-molecule microarray, COS7 lysate, primary screen (AID 1124); conditions: probe aLAP1, fluorescence, higher = more signal;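 note: lysate comes from COS7 cells expressing LAP1 and is applied at 0.3 µg/mL; score merges spot fluorescence near 667 nm with signal-to-noise over triplicate slides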
# Sam68 (KHDRBS1) = test: compounds binding KHDRBS1 protein – biochemical, small-molecule microarray, 635 nm fluorescence, primary screen (AID 1125); conditions: higher = more signal;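 note: score merges 667 nm channel intensity with signal to noise over triplicate slides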
# [7] = system: Chordin-like protein 2 (CHRDL2); test: compounds binding chordin-like 2 – biochemical, small-molecule microarray, 635 nm fluorescence, primary screen (AID 1126); conditions: fluorescence 635 nm, higher = more signal;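 note: printed compound slides probed with Chrdl2 protein at 4 µg/mL for 1 h at 4 C; score merges 667 nm emission intensity with signal to noise over three replicate slides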
# [8] = molecular target: Concanavalin-A (Canavalia ensiformis) (UniProt P02866); test: compounds binding concanavalin A lectin – biochemical, small-molecule microarray, Alexa647 label, 635 nm, artefact control for SMM control protein annotation, primary screen (AID 1127); conditions: ConA-A647 binding fluorescence, higher = more signal;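 note: z combines 667 nm emission intensity with signal-to-noise across three replicate slides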
# [9] = compounds binding Alexa647 anti-His antibody – biochemical, small-molecule microarray, 635 nm fluorescence, artefact control for SMM control protein annotation, primary screen (AID 1128); conditions: higher = more signal;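 note: score merges feature fluorescence with signal-to-noise for each printed compound spot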
# [10] = system: Human papillomavirus type 1a E7 protein (residues 1-88); test: HPV1a E7 small-molecule binders, primary screen, biochemical, small-molecule microarray, residues 1-88, 635 nm (AID 1129); conditions: small-molecule microarray binding, fluorescence 635 nm; higher = more signal
# [11] = molecular target: Focal adhesion kinase 1 (Homo sapiens) (UniProt Q05397); test: PTK2 protein binding on printed compound slides – biochemical, small-molecule microarray, 635/667 nm fluorescence, BSA, DTT, primary screen (AID 1130); conditions: 635 nm fluorescence, higher = more signal;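 note: composite of spot emission at 667 nm and signal to noise over triplicate slides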
# [12] = system: Fibrinogen (Alexa647-labelled); test: Alexa647-fibrinogen binding to printed small molecules – biochemical, small-molecule microarray, 635/667 nm fluorescence, artefact control for SMM control-protein annotation, profiling panel (AID 1131); conditions: fibrinogen-A647 binding fluorescence, higher = more signal;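 note: z-score merges 667 nm fluorescence with per-spot signal-to-noise over triplicate slides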
# [13] = molecular target: Follistatin (Homo sapiens) (UniProt P19883); test: FST protein binding to printed compounds – biochemical, small-molecule microarray, 635/667 nm fluorescence, primary screen (AID 1132); conditions: 635 nm fluorescence, higher = more signal
# [14] = molecular target: Fibroblast growth factor 2 (Homo sapiens) (UniProt P09038); test: basic fibroblast growth factor binding to printed compounds – biochemical, small-molecule microarray, 635/667 nm fluorescence, primary screen (AID 1133); conditions: FGF2, fluorescence 635/667, higher = more signal
# [15] = JC-1 mitochondrial potential readout, lung cancer cells – cell-based, A549, JC-1 fluorescence, basal, 24 h, 100 nL, profiling panel (AID 1138); conditions: higher = more signal;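 note: A549 lung adenocarcinoma cells under basal conditions with no added stimulus; test concentration not given here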
# Lefty1 = Lefty1 protein binding to printed compounds – biochemical, small-molecule microarray, 635/667 nm fluorescence, primary screen (AID 1139); conditions: fluorescence 635/667, higher = more signal
# [16] = system: wheat germ agglutinin (Triticum aestivum), Alexa647-labelled; test: Alexa647-WGA lectin binding to printed small molecules – biochemical, small-molecule microarray, 635/667 nm fluorescence, artefact control for SMM control-protein annotation, profiling panel (AID 1140); conditions: WGA-A647 binding, 635 nm fluorescence, higher = more signal;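 note: score merges 667 nm feature emission with signal to noise over triplicate slides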
# [17] = molecular target: Luciferin 4-monooxygenase (Photinus pyralis) (UniProt P08659); test: inhibition of purified Photinus pyralis luciferase – biochemical, luminescence, purified enzyme, 2006 set, primary screen (AID 1141); conditions: purified firefly luciferase, SteadyGlo luminescence, 30 min; higher = more signal, called active from +8 up or from −8 down;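 note: cell-free assay with purified firefly luciferase at 100 ng per well in PBS; test concentration not given here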
# Sequence of Luciferin 4-monooxygenase (Photinus pyralis) (P08659 whole entry, looked up): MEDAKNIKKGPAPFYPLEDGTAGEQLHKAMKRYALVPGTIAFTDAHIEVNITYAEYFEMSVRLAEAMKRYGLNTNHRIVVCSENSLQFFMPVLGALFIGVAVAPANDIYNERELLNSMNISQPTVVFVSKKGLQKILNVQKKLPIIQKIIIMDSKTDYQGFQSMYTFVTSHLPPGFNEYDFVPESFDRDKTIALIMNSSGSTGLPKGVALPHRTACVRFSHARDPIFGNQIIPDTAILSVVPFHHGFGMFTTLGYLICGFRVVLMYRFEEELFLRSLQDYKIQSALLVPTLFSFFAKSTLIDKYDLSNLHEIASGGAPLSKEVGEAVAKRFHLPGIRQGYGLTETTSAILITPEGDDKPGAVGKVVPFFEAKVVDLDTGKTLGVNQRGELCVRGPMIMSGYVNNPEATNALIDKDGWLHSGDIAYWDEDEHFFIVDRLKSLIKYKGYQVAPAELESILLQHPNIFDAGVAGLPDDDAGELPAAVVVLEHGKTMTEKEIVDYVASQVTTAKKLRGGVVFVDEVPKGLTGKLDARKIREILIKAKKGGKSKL
# Sequence of Focal adhesion kinase 1 (Homo sapiens) (Q05397 whole entry, looked up): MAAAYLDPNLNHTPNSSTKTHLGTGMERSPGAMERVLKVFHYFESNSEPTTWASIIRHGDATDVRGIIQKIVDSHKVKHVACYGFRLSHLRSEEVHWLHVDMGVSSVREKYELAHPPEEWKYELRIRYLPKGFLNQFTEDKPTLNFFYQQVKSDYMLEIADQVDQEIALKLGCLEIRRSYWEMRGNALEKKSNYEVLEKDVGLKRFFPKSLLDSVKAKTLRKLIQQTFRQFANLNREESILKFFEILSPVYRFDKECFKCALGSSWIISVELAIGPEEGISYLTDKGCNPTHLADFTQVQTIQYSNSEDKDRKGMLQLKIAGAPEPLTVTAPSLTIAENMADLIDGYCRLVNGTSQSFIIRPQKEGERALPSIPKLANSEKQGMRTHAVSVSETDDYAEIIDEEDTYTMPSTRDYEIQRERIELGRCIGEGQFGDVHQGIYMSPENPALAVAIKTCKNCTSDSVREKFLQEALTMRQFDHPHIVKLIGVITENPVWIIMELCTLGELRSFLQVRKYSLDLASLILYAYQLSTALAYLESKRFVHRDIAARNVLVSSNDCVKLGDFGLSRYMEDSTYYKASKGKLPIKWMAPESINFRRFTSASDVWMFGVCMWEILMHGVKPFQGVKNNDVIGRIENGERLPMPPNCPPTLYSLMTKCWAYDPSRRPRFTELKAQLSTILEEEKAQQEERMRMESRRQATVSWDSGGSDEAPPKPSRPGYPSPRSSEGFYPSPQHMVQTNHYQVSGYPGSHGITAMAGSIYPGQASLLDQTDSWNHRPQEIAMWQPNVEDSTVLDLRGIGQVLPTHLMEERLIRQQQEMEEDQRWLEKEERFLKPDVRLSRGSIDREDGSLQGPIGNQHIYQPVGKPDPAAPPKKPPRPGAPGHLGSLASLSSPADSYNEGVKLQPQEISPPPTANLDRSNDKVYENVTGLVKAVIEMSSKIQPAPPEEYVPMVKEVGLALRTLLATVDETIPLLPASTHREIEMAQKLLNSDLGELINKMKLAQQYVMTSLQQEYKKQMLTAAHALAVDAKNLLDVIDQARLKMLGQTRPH
# Sequence of Concanavalin-A (Canavalia ensiformis) (P02866 whole entry, looked up): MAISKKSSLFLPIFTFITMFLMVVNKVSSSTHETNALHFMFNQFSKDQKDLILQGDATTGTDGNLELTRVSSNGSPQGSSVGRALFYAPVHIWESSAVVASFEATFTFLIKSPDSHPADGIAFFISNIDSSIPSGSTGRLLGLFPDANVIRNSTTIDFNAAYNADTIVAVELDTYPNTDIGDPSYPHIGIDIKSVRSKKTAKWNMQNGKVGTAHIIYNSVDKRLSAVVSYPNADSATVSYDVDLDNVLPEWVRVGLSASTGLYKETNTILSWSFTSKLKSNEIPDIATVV
# Sequence of Follistatin (Homo sapiens) (P19883 whole entry, looked up): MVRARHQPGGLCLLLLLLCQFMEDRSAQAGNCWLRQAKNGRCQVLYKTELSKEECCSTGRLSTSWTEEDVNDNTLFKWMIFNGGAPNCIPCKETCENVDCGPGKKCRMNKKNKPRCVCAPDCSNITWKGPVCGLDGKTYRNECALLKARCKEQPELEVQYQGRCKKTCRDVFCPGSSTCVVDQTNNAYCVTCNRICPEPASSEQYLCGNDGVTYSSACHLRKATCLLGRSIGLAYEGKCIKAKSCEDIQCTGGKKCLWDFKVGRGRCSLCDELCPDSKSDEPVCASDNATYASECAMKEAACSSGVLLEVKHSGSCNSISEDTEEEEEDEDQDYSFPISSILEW
# Sequence of Albumin (Bos taurus) (P02769 whole entry, looked up): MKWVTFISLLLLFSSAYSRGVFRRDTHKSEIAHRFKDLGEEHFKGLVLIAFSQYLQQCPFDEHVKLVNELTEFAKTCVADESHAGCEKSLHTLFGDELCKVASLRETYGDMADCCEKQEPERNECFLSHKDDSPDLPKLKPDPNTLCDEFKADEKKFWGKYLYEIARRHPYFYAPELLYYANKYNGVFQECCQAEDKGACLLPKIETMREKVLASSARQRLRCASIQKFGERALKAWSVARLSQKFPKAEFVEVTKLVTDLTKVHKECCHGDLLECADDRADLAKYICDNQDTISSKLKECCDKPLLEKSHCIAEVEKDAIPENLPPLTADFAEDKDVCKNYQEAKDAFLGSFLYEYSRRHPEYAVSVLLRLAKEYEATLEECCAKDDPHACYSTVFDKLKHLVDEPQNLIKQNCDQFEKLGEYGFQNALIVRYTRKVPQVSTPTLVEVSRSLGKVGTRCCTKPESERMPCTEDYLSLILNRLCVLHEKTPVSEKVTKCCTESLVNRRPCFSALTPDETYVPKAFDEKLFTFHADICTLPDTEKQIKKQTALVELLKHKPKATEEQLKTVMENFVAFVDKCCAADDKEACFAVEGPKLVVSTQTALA
# Sequence of Fibroblast growth factor 2 (Homo sapiens) (P09038 whole entry, looked up): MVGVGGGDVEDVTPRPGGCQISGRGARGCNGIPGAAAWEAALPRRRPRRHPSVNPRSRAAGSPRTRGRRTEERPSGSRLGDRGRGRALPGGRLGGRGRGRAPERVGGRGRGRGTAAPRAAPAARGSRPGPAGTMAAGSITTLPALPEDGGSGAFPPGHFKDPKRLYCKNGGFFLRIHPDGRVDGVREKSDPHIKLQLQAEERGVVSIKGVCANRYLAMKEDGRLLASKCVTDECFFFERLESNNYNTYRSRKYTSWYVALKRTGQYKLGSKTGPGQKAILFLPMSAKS
SMILES,composite z-score (Albumin (Bos taurus)),composite Z-score [1],composite z-score [2],composite z-score [3],composite z-score [4],composite z-score [5],composite z-score [6],composite z-score (Sam68 (KHDRBS1)),composite z-score [7],composite z-score [8],composite z-score [9],composite z-score [10],composite z-score [11],composite z-score [12],composite z-score [13],composite z-score [14],z-score [15],composite z-score (Lefty1),composite z-score [16],z-score [17]
[N-]=[N+]=NCc1ccccc1C[C@]1(C(=O)N2CCOCC2)N=C(c2ccc(OCCCO)cc2)O[C@H]1c1ccccc1N=[N+]=[N-],0.889,-0.235 (inactive),0.311,-0.0301,0.53,2.53,0.798,1.34,0.519,1.04,0.595,1.23,0.0652,0.987,1.33,0.823,0.274,1.31,1.03,-7.46 (inactive)
CC(C)C[C@@H]1NC(=O)[C@H]2C[C@@H](C(=O)NCCCCCCN)[C@@H](c3ccc(O)cc3)N2C1=O,0.0662,0.0781 (inactive),-0.0023,0.171,0.728,2.16,0.627,0.633,1.22,1.18,2.99,-0.313,0.496,0.8,1.32,0.823,-1.06,0.632,0.0592,-0.288 (inactive)
C=CCC(OC(C)=O)[C@@H]1[C@@H](N(Cc2ccc(-c3cccc(C(F)(F)F)c3)o2)C(=O)Cc2ccc(F)cc2)c2cc(OCCCO)ccc2N1C(=O)Cc1ccc(OC)cc1 (stereo not given in full),-0.0141,-0.105 (inactive),-0.0918,-0.124,-0.498,-1,-0.348,-3.75,0.149,-1.29,-0.775,-2.07,-0.572,-0.0256,0.346,-0.308,0.812,-0.0727,0.114,0.175 (inactive)
C=CCNC(=O)[C@@H]1[C@H]2C(=O)O[C@H](c3ccccc3)[C@H](c3ccccc3)N2[C@H](c2ccc(OCCO)cc2)[C@@]12C(=O)Nc1ccc(C#CCCO)cc12,0.495,0.858 (inactive),0.999,0.403,0.659,2.62,0.906,1.29,1.15,1.15,2.72,1.19,1.17,0.979,1.16,1.68,0.103,1.52,0.687,-0.947 (inactive)
CCCCc1cn(C[C@H](Cc2ccccc2)NC(=O)N[C@H](CO)CCc2oc(C(C)=O)c(C(=O)OC)c2C(=O)OC)nn1,0.25,0.119 (inactive),0.328,-0.12,0.151,0.607,0.0969,1.25,0.756,0.859,0.97,1.2,0.54,0.921,1.18,0.866,-0.419,1.16,0.445,1.29 (inactive)
O=C(NCC(F)(F)F)[C@@H]1c2ccccc2C(=O)N(C2CCCCC2)[C@H]1c1ccc(CO)cc1,0.558,0.35 (inactive),-0.0313,-0.0942,0.667,-0.0286,-0.797,0.314,-0.615,1.11,-0.216,0.402,-0.013,0.403,0.173,-0.179,0.221,-0.63,0.807,-0.128 (inactive)
COCCOC(=O)N1C(=O)[C@@]2(c3cc(C#CCNC(N)=O)ccc31)[C@H](C(=O)NC[C@H](O)c1ccccc1)[C@H]1C(=O)O[C@H](c3ccccc3)[C@H](c3ccccc3)N1[C@@H]2c1ccccc1OCCO,0.509,0.529 (inactive),0.411,0.0156,0.296,1.28,0.854,1.28,0.209,1.01,1.06,0.769,0.564,0.762,1.07,0.73,-1.08,0.946,0.592,-0.533 (inactive)
CN1C(=O)C2C=CC(C(O)C3CC=CCC3)N(NC(=O)OC(C)(C)C)C2C1=O (stereo not given),1.03,3.41 (inactive),0.178,-0.121,0.713,3.19,0.532,1.32,0.547,0.627,0.561,0.889,0.465,-0.0919,1.25,0.124,-0.0347,0.717,1.32,-0.71 (inactive)
CC1CC/C=C\[C@H]2OC34C=CCN(Cn5nnc6ccccc65)C(=O)[C@H]3N(C(CO)C(C)C)C(=O)[C@@H]4C2C(=O)O1 (stereo not given in full),0.568,-0.0775 (inactive),-0.0647,-0.14,0.662,2.23,0.549,0.272,-0.89,-0.43,1.63,0.19,0.0406,0.422,-0.311,-0.464,-0.408,-0.2,1.09,0.178 (inactive)
C=CCOC(=O)[C@@H]1[C@H]2C(=O)O[C@H](c3ccccc3)[C@H](c3ccccc3)N2[C@H](c2ccc(OCCOC(=O)[C@@H]3C[C@@H]4C(=O)N[C@@H](CCCC[N+](C)(C)C)C(=O)N4[C@@H]3c3cccc(OCCO)c3)cc2)[C@@]12C(=O)Nc1ccc(I)cc12,0.769,0.516 (inactive),0.0257,-0.0666,0.46,1.9,0.0596,1.29,1.21,1.19,1.13,1.17,1.15,0.531,1.41,1.79,-1.2,1.64,0.347,-1.82 (inactive)
